# Source: the supplement of paper PMC8728848
# Many of the other results were omitted from the sample, so the strongest signals are more common in it than they were.
# B1: Glycodelin A (Homo sapiens), P09466 (protein)
# chain: MLCLLLTLGVALVCGVPAMDIPQTKQDLELPKLAGTWHSMAMATNNISLMATLKAPLRVHITSLLPTPEDNLEIVLHRWENNSCVEKKVLGEKTENPKKFKINYTVANEATLLDTDYDNFLFLCLQDTTTPIQSMMCQYLARVLVEDDEIMQGFIRAFRPLPRHLWYLLDLKQMEEPCRF
# Experiments:
# Experiment in all cases: glycan array binding signal (z-score within array); higher = stronger binding
# Settings in all cases: glycan notation: IUPAC condensed, linker removed
# Fuc(a1-2)Gal(b1-3)GalNAc = molecular target: Fuc(a1-2)Gal(b1-3)GalNAc
# How it was run: (§1)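 Arrays were curated from the Consortium for Functional Glycomics database, 3228 in total, and kept only where the protein sequence was available. Binding is expressed as a within-array Z-score. This score was averaged across arrays of the same protein sequence at different concentrations or buffers and across linkers, and negative values can be read as non-binding.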
# [1] = molecular target: Fuc(a1-2)Gal(b1-3)GalNAc(b1-3)Gal
# How it was run: as §1
# [2] = molecular target: Fuc(a1-2)Gal(b1-3)GalNAc(b1-3)Gal(a1-4)Gal(b1-4)Glc
# How it was run: as §1
# Fuc(a1-2)Gal(b1-3)GlcNAc = molecular target: Fuc(a1-2)Gal(b1-3)GlcNAc
# How it was run: as §1
# [3] = molecular target: Fuc(a1-2)[GalNAc(a1-3)]Gal(b1-4)[Fuc(a1-3)]GlcNAc
# How it was run: as §1
# Gal(a1-3)Gal(b1-3)GlcNAc = molecular target: Gal(a1-3)Gal(b1-3)GlcNAc
# How it was run: as §1
# [4] = molecular target: Gal(b1-3)GalNAc(b1-3)Gal(a1-4)Gal(b1-4)Glc
# How it was run: as §1
# [5] = molecular target: Gal(b1-3)[Fuc(a1-4)]GlcNAc
# How it was run: as §1
# [6] = molecular target: Gal(b1-3)[Fuc(a1-4)]GlcNAc(b1-3)Gal(b1-4)GlcNAc
# How it was run: as §1
# [7] = molecular target: Gal(b1-4)GlcNAc(b1-3)GalNAc
# How it was run: as §1
# [8] = molecular target: Gal3S(b1-3)[Fuc(a1-4)]GlcNAc
# How it was run: as §1
# GalNAc(a1-3)Gal = molecular target: GalNAc(a1-3)Gal
# How it was run: as §1
# [9] = molecular target: GlcNAc(b1-3)[GlcNAc(b1-6)]GalNAc
# How it was run: as §1
# GlcNAc(b1-4)GlcNAc = molecular target: GlcNAc(b1-4)GlcNAc
# How it was run: as §1
# [10] = molecular target: GlcNAc(b1-6)Gal(b1-4)GlcNAc
# How it was run: as §1
# [11] = molecular target: Man(a1-2)Man(a1-2)Man(a1-6)[Man(a1-3)]Man
# How it was run: as §1
# [12] = molecular target: Man(a1-2)Man(a1-3)[Man(a1-2)Man(a1-6)]Man
# How it was run: as §1
# [13] = molecular target: Man(a1-2)Man(a1-6)[Man(a1-3)]Man(a1-6)[Man(a1-2)Man(a1-2)Man(a1-3)]Man
# How it was run: as §1
# [14] = molecular target: Neu5Ac(a2-3)Gal(b1-3)GalNAc(b1-4)[Neu5Ac(a2-3)]Gal(b1-4)Glc
# How it was run: as §1
# [15] = molecular target: Neu5Ac(a2-3)Gal(b1-4)GlcNAc(b1-3)Gal(b1-3)GlcNAc
# How it was run: as §1
# [16] = molecular target: Neu5Ac(a2-3)Gal6S(b1-4)[Fuc(a1-3)]GlcNAc
# How it was run: as §1
# [17] = molecular target: Neu5Ac(a2-6)Gal(b1-4)GlcNAc(b1-2)Man(a1-3)[GlcNAc(b1-2)Man(b1-4)GlcNAc(b1-2)Man(a1-6)]Man(b1-4)GlcNAc(b1-4)GlcNAc
# How it was run: as §1
# Neu5Ac(a2-6)GalNAc = molecular target: Neu5Ac(a2-6)GalNAc
# How it was run: as §1
# [18] = molecular target: Neu5Ac(a2-8)Neu5Ac(a2-8)Neu5Ac(a2-8)Neu5Ac(a2-3)[GalNAc(b1-4)]Gal(b1-4)Glc
# How it was run: as §1
# Neu5Ac(b2-6)GalNAc = molecular target: Neu5Ac(b2-6)GalNAc
# How it was run: as §1
binder,measurement,setting,value
B1,glycan array binding signal (z-score),Fuc(a1-2)Gal(b1-3)GalNAc,-0.421
same,glycan array binding signal (z-score),[1],-0.414
same,glycan array binding signal (z-score),[2],-0.485
same,glycan array binding signal (z-score),Fuc(a1-2)Gal(b1-3)GlcNAc,-0.318
same,glycan array binding signal (z-score),[3],-0.439
same,glycan array binding signal (z-score),Gal(a1-3)Gal(b1-3)GlcNAc,4.32
same,glycan array binding signal (z-score),[4],-0.473
same,glycan array binding signal (z-score),[5],0.183
same,glycan array binding signal (z-score),[6],1.52
same,glycan array binding signal (z-score),[7],-0.373
same,glycan array binding signal (z-score),[8],3.69
same,glycan array binding signal (z-score),GalNAc(a1-3)Gal,-0.099
same,glycan array binding signal (z-score),[9],-0.397
same,glycan array binding signal (z-score),GlcNAc(b1-4)GlcNAc,-0.002
same,glycan array binding signal (z-score),[10],-0.5
same,glycan array binding signal (z-score),[11],-0.508
same,glycan array binding signal (z-score),[12],-0.43
same,glycan array binding signal (z-score),[13],-0.427
same,glycan array binding signal (z-score),[14],-0.406
same,glycan array binding signal (z-score),[15],-0.449
same,glycan array binding signal (z-score),[16],-0.448
same,glycan array binding signal (z-score),[17],2.02
same,glycan array binding signal (z-score),Neu5Ac(a2-6)GalNAc,4.31
same,glycan array binding signal (z-score),[18],4.64
same,glycan array binding signal (z-score),Neu5Ac(b2-6)GalNAc,3.68
